# Inconclusive results are not listed. Unmarked numbers belong to inactive results. The source made the active and inactive calls. Calls follow the shape of the dose curve; as a rule, active = well fitted cell-killing curve with a large enough effect; inconclusive = small, poorly fitted or top-dose-only effect, or effect the other way; inactive = no such curve, though single readings can be large or run the other way.
# Assays:
# [1] = Quantitative High-Throughput drug screen in 47 multiple myeloma cell lines against the NCATS MIPE library collection: MM1S_ATCC cell viability assay (AID 1918980); also: nearly all actives have a fitted effect of over 45% in size
# How it was run: (§1)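 Viability after 48 h drug exposure was measured as ATP-dependent luminescence. Cells, 500 per well, sat at 37 °C under 5% CO2; DMSO wells set 100%, media-only wells 0%.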
# [2] = Quantitative High-Throughput drug screen in 47 multiple myeloma cell lines against the NCATS MIPE library collection: KMS28PE_JCRB cell viability assay (AID 1918983); also: nearly all actives have a fitted effect of over 35% in size
# How it was run: as §1
# [3] = Quantitative High-Throughput drug screen in 47 multiple myeloma cell lines against the NCATS MIPE library collection: OCIMY7_PLB cell viability assay (AID 1918987); details: OCI-MY7 myeloma viability, CellTiter-Glo ATP, 48 h; viability (% of DMSO): at 45.8 µM (top of the series); also: nearly all actives have a fitted effect of over 65% in size
# How it was run: as §1
# [4] = Quantitative High-Throughput drug screen in 47 multiple myeloma cell lines against the NCATS MIPE library collection: OCIMY5_PLB cell viability assay (AID 1918988); also: nearly all actives have a fitted effect of over 65% in size
# How it was run: as §1
# [5] = Quantitative High-Throughput drug screen in 47 multiple myeloma cell lines against the NCATS MIPE library collection: OPM1_PLB cell viability assay (AID 1918989); also: nearly all actives have a fitted effect of over 40% in size
# How it was run: as §1
# [6] = Quantitative High-Throughput drug screen in 47 multiple myeloma cell lines against the NCATS MIPE library collection: XG1_PLB cell viability assay (AID 1919866); also: nearly all actives have a fitted effect of over 35% in size
# How it was run: as §1
# [7] = Quantitative High-Throughput drug screen in 47 multiple myeloma cell lines against the NCATS MIPE library collection: VP6_DJ cell viability assay (AID 1919867); also: nearly all actives have a fitted effect of over 40% in size
# How it was run: as §1
# [8] = Quantitative High-Throughput drug screen in 47 multiple myeloma cell lines against the NCATS MIPE library collection: PE2_PLB cell viability assay (AID 1919869); also: nearly all actives have a fitted effect of over 35% in size
# How it was run: as §1
# [9] = Quantitative High-Throughput drug screen in 47 multiple myeloma cell lines against the NCATS MIPE library collection: PCM6_Riken cell viability assay (AID 1919870); also: nearly all actives have a fitted effect of over 30% in size
# How it was run: as §1
# [10] = Quantitative High-Throughput drug screen in 47 multiple myeloma cell lines against the NCATS MIPE library collection: OPM2_DSMZ cell viability assay (AID 1919872); also: nearly all actives have a fitted effect of over 30% in size
# How it was run: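 Myeloma cell lines, 500 cells per well, exposed to MIPE 4.0 library compounds for 48 h at 37C, 5% CO2. Viability from ATP by CellTiter-Glo luminescence; normalised to DMSO (100%) and media-only (0%) wells.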
# [11] = Quantitative High-Throughput drug screen in 47 multiple myeloma cell lines against the NCATS MIPE library collection: MM1R_ATCC cell viability assay (AID 1918981); also: nearly all actives have a fitted effect of over 35% in size
# How it was run: as §1
# [12] = Quantitative High-Throughput drug screen in 47 multiple myeloma cell lines against the NCATS MIPE library collection: LP1_DSMZ cell viability assay (AID 1918982); also: nearly all actives have a fitted effect of over 35% in size
# How it was run: as §1
# [13] = Quantitative High-Throughput drug screen in 47 multiple myeloma cell lines against the NCATS MIPE library collection: L363_DSMZ cell viability assay (AID 1918984); also: nearly all actives have a fitted effect of over 40% in size
# How it was run: as §1
# [14] = Quantitative High-Throughput drug screen in 47 multiple myeloma cell lines against the NCATS MIPE library collection: U266_ATCC cell viability assay (AID 1919864); also: nearly all actives have a fitted effect of over 35% in size
# How it was run: as §1
# [15] = Quantitative High-Throughput drug screen in 47 multiple myeloma cell lines against the NCATS MIPE library collection: XG6_PLB cell viability assay (AID 1919865); also: nearly all actives have a fitted effect of over 40% in size
# How it was run: as §1
# [16] = Quantitative High-Throughput drug screen in 47 multiple myeloma cell lines against the NCATS MIPE library collection: UTMC2_PLB cell viability assay (AID 1919868); details: CellTiter-Glo ATP luminescence, 48 h; viability (% of DMSO control): at 45.8 µM (top of the series); also: nearly all actives have a fitted effect of over 55% in size
# How it was run: as §1
# [17] = Quantitative High-Throughput drug screen in 47 multiple myeloma cell lines against the NCATS MIPE library collection: RPMI8226_ATCC cell viability assay (AID 1919871); also: nearly all actives have a fitted effect of over 30% in size
# How it was run: as §1
# [18] = Quantitative High-Throughput drug screen in 47 multiple myeloma cell lines against the NCATS MIPE library collection: SKMM1_PLB cell viability assay (AID 1919863); details: SKMM1 myeloma viability, CellTiter-Glo ATP, 48 h; viability: hits give low values; also: nearly all actives have a fitted effect of over 35% in size
# How it was run: as §1
# [19] = Quantitative High-Throughput drug screen in 47 multiple myeloma cell lines against the NCATS MIPE library collection: KMS34_JCRB cell viability assay (AID 1918985); also: nearly all actives have a fitted effect of over 40% in size
# How it was run: as §1
# Potency is read from the fitted curve at half-maximal effect.
SMILES,Potency [1],Potency [2],Potency [3],Potency [4],Potency [5],Potency [6],Potency [7],Potency [8],Potency [9],Potency [10],Potency [11],Potency [12],Potency [13],Potency [14],Potency [15],Potency [16],Potency [17],Potency [18],Potency [19]
c1ccc2c(Oc3nc(Nc4ccc(N5CCOCC5)cc4)c4ncn(C5CCCCC5)c4n3)cccc2c1,inactive,inactive,14.8 µM (active),18.7 µM (active),inactive,18.7 µM (active),14.8 µM (active),inactive,inactive,inactive,–,–,–,–,–,–,–,–,–
C[N+]1(C)[C@@H]2C[C@@H](OC(=O)C(O)(c3cccs3)c3cccs3)C[C@H]1[C@@H]1O[C@@H]12,–,inactive,–,inactive,inactive,inactive,–,inactive,inactive,inactive,inactive,inactive,inactive,inactive,inactive,inactive,inactive,–,–
C#C[C@]1(O)CC[C@@H]2[C@@H]3CCc4cc(O)ccc4[C@H]3CC[C@@]21C,11.8 µM (active),–,3.72 µM (active),7.43 µM (active),23.5 µM (active),3.32 µM (active),3.32 µM (active),16.6 µM (active),14.8 µM (active),–,20.9 µM (active),–,–,–,4.18 µM (active),–,–,14.8 µM (active),–
FC(F)(F)c1ccc(Nc2nc3ccc(Oc4ccnc(-c5ncc(C(F)(F)F)[nH]5)c4)cc3[nH]2)cc1,20.9 µM (active),–,–,16.6 µM (active),20.9 µM (active),14.8 µM (active),–,26.4 µM (active),18.7 µM (active),–,–,–,18.7 µM (active),13.2 µM (active),16.6 µM (active),–,26.4 µM (active),–,–
N#CC(=Cc1ccc(O)c(O)c1)C(=O)NCc1ccccc1,26.4 µM (active),inactive,5.9 µM (active),20.9 µM (active),9.35 µM (active),–,18.7 µM (active),14.8 µM (active),10.5 µM (active),inactive,–,–,3.32 µM (active),26.4 µM (active),8.33 µM (active),–,–,–,–
COc1cc2c(cc1OC)[C@@H]1C(=O)c3ccc4c(c3O[C@@H]1CO2)C=CC(C)(C)O4,2.96 µM (active),0.418 µM (active),0.418 µM (active),0.148 µM (active),10.5 µM (active),6.62 µM (active),0.0418 µM (active),7.43 µM (active),7.43 µM (active),–,–,0.0296 µM (active),0.0264 µM (active),–,0.105 µM (active),0.418 µM (active),–,13.2 µM (active),23.5 µM (active)
O=C1NC(=O)[C@@H](c2cn3c4c(cccc24)CCC3)[C@H]1c1c[nH]c2ccccc12,–,0.833 µM (active),0.0372 µM (active),0.132 µM (active),2.09 µM (active),0.0332 µM (active),0.526 µM (active),1.87 µM (active),5.9 µM (active),1.32 µM (active),14.8 µM (active),1.05 µM (active),0.118 µM (active),–,–,0.332 µM (active),16.6 µM (active),0.132 µM (active),0.418 µM (active)
C=C(C)[C@@H]1CC[C@]2(C)CC[C@]3(C)[C@H](CC[C@@H]4[C@@]5(C)CC[C@H](O)C(C)(C)[C@H]5CC[C@]43C)[C@@H]12,–,inactive,–,inactive,inactive,inactive,inactive,inactive,inactive,inactive,inactive,–,–,–,inactive,inactive,–,–,inactive
COc1ccc(C=Cc2cc(OC)c(OC)c(OC)c2)cc1NC(=O)[C@H](N)CO,–,–,0.001 µM (active),0.0026 µM (active),0.001 µM (active),–,–,–,0.0042 µM (active),0.0083 µM (active),0.0148 µM (active),0.0017 µM (active),0.0093 µM (active),0.0132 µM (active),inactive,0.001 µM (active),0.0264 µM (active),–,0.0042 µM (active)
c1cc(N[C@@H]2CCNC2)nc(-c2cnc3ccc(-c4cn[nH]c4)cn23)c1,–,–,7.43 µM (active),13.2 µM (active),16.6 µM (active),5.26 µM (active),14.8 µM (active),2.35 µM (active),5.9 µM (active),–,–,–,7.43 µM (active),–,2.64 µM (active),4.69 µM (active),–,26.4 µM (active),–
Oc1ccc([C@@H]2Oc3ccc(O)cc3[C@@H]3CCC[C@@H]32)cc1,–,23.5 µM (active),1.18 µM (active),14.8 µM (active),16.6 µM (active),–,–,–,–,33.2 µM (active),–,–,inactive,–,–,–,–,10.5 µM (active),23.5 µM (active)
CNC(=O)c1ccc(Nc2cc(Nc3ccccc3S(=O)(=O)C(C)C)c3cc[nH]c3n2)nc1,–,9.35 µM (active),0.833 µM (active),4.69 µM (active),–,0.296 µM (active),0.526 µM (active),1.18 µM (active),1.18 µM (active),7.43 µM (active),6.62 µM (active),–,2.35 µM (active),–,0.662 µM (active),0.418 µM (active),18.7 µM (active),18.7 µM (active),–
O=C(Nc1nnc(-c2ccco2)o1)c1cc(-c2ccccc2)nc2ccccc12,–,–,16.6 µM (active),18.7 µM (active),20.9 µM (active),13.2 µM (active),14.8 µM (active),18.7 µM (active),18.7 µM (active),inactive,–,–,–,–,4.18 µM (active),14.8 µM (active),13.2 µM (active),–,–

# From PubChem BioAssay (NCATS)
